Test results as given in PubChem BioAssay AID1259318 (Sanford-Burnham Center for Chemical Genomics, 2017).
The campaign covered roughly 370,000 compounds. About 3,000 (0.81%) were called active. This is one part of a sample in which actives are shown more often than they occur.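 The calls were made as follows: active = activity above about 14% (limit read from the data; passing the limit was not always enough); inactive = the rest.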 Where a SMILES comes first, the peptide text is derived from it. Side-chain parts run from the residue outwards. [ ]: non-standard residue; d: D form. The star is where a group is joined. X1 = CCC(C)C(N)C1=NC(C(=O)*)CS1; Orn = NCCC[CH](N)C(=O)O

biological target: Nuclear receptor subfamily 1 group D member 1 (Homo sapiens) (UniProt P20393); experiment: modulators of Rev-erb alpha DNA binding, primary screen, biochemical, FITC-DNA, fluorescence polarization, uHTS (AID 1259318); conditions: Rev-erbα–FITC-DNA binding, 90 min, at 10 µM, stronger effect = higher value;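 also: 0% = DMSO wells with 35 nM protein and 100% = DMSO wells with 750 nM protein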
Sequence (P20393 whole entry, looked up): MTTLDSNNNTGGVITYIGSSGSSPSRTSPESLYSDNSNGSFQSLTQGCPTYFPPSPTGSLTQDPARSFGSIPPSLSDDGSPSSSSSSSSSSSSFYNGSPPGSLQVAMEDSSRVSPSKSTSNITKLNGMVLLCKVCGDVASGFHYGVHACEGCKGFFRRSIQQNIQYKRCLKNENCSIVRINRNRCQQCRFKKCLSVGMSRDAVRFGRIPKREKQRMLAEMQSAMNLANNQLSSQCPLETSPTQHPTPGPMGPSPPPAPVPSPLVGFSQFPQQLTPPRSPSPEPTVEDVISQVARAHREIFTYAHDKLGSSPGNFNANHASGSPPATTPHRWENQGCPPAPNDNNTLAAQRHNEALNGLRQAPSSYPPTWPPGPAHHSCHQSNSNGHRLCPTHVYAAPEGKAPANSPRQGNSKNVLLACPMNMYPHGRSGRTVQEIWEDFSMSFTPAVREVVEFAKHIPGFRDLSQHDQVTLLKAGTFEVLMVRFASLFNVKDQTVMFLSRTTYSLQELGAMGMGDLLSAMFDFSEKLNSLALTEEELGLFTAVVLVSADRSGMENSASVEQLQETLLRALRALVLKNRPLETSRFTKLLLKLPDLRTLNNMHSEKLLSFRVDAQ

activity, active:
Cn1c(=O)n(C)c2cc(/C=N/NC(=O)c3cccc(Br)c3)ccc21 49.2%
Cc1nn(C)cc1N1C(=O)c2cccc3c(N)ccc(c23)C1=O 153%
COc1ccc(-n2ncc3c(N4CCc5ccccc54)ncnc32)cc1 56.3%
COc1ccc(-n2nc3c(N4CCC(C(=O)NCc5ccccc5)CC4)nnc(C)c3c2C)cc1 54.2%
COc1ccc(/C=C2\SC(=S)N(CCCC(=O)NC3CCCC3)C2=O)cc1OC 40.1%
CCN(CC)c1ccc2cc(C(N)=O)/c(=N\NC(=O)c3ccncc3)oc2c1 35.1%
COc1ccc(-c2csc3ncnc(N4CCN(S(=O)(=O)c5ccccc5C#N)CC4)c23)cc1 28.3%
CCOc1cccc(NC(=O)Cn2nc(-c3ccc4c(c3)OCCO4)ccc2=O)c1 52.4%

activity, inactive:
FCOC(C(F)(F)F)C(F)(F)F 2.75%
O=C(O)CSCNC(=O)CC12CC3CC(CC(C3)C1)C2 5.91%
CCCCC(=O)N[C@@H]1CC[C@@]23CCCN2C(=O)CCC[C@H]3[C@H]1C 1.41%
S=C1Nc2cc(Cl)ccc2Sc2ccccc21 -3.11%
O=C(NCc1ccco1)C1CCCN(S(=O)(=O)c2ccc(Cl)s2)C1 (configuration not stated) -2.05%
COC(=O)CSc1nc2c(c(C3CC=CCC3)c1C#N)CCC2 (configuration not stated) 0.02%
CCOC(=O)c1ccc(NC(=O)c2c(N)n(C)c(=O)[nH]c2=O)cc1 2.83%
CCOc1ccc(C)cc1S(=O)(=O)NC1CCCCCC1 4.62%
Cc1cc(NC(=O)CSC2=NS(=O)(=O)c3cc(Cl)ccc3N2)no1 -5.75%
Cc1cc(C#N)c(SCC(N)=O)nc1-c1ccc(F)cc1 -0.55%
CCCCCCSc1ccc([C@@H]2[C@H]3C(=O)N(CC)C(=O)[C@H]3[C@]3(C(=O)OC)CCCCN23)cc1 -1.1%
CCOC(=O)c1cc(S(=O)(=O)NCCc2ccc(OC)c(OC)c2)cn1C 1.86%
COC(=O)C12C=C3CC(c4ccccc4)=C3C(=O)N1Cc1[nH]c3ccccc3c1C2 (configuration not stated) -0.17%
CCN(CC)S(=O)(=O)c1ccc(C(=O)N2CCN(C3=NS(=O)(=O)c4ccccc43)CC2)cc1 -1.88%
CC1(Cc2cccc(C#N)c2)C(=O)Nc2ccc(-c3cccc(C(F)(F)F)c3)cc21 (configuration not stated) 0.78%
CC1CCCC(C)N1C(=O)COC(=O)COc1ccccc1C#N (configuration not stated) 8.28%
Cc1nn(CC#N)c(=O)n1N(C)c1ncc(C(F)(F)F)cc1Cl 7.64%
O=C(CN1CCN(S(=O)(=O)c2ccc(F)cc2)CC1)NC1CC1 6.03%
COCCCNc1nc2ccccc2nc1NS(=O)(=O)c1ccc(F)cc1 -2.18%
COc1ccccc1N1CC(C(=O)Nc2ccc(S(=O)(=O)N3CCOCC3)cc2)CC1=O (configuration not stated) 2.07%
CC(Sc1ccccc1F)C(=O)Nc1cccc(S(=O)(=O)N2CCOCC2)c1 (configuration not stated) -3.07%
CCNC(=O)CC1C(=O)N(c2ccc(OC)cc2)C(=O)N1CCOC (configuration not stated) -2.32%
O=C(COC(=O)c1cccc(Cl)c1)NC1CCCCCCC1 -7.98%
COc1ccc(CCC(C)N2CCc3ccccc3C2)cc1 (configuration not stated) 1.36%
COc1ccc(Cn2ccc3ccc(-c4ccc5ccn(Cc6ccccc6C)c5c4)cc32)cc1 0.1%
CCC(C)C(N)C1=NC(C(=O)NC(CC(C)C)C(=O)NC(CCC(=O)O)C(=O)NC(C(=O)NCCCCC2NC(=O)C(CC(N)=O)NC(=O)C(CC(=O)O)NC(=O)C(Cc3cnc[nH]3)NC(=O)C(Cc3ccccc3)NC(=O)C(C(C)CC)NC(=O)C(CCCN)NC2=O)C(C)CC)CS1 (stereo not drawn) (cyclo(DNK([Ile-Glu-Leu-X1])[Orn]IFH); configuration not given here) -1.28%
O=C(CCc1nnc2ccc(NCc3ccccc3Cl)nn12)NCC1CCN(C2CCCC2)C1 (configuration not stated) -21.6%
Cc1nn2c(NCCN(C)C)c3c(nc2c1-c1ccccc1)CCC3 -0.8%
COCCn1c(=NC(=O)c2ccccc2[N+](=O)[O-])sc2cc(S(C)(=O)=O)ccc21 3.08%
Cc1ccc(S(=O)(=O)NCC(=O)N2CCN(c3ccccn3)CC2)cc1 -1.9%
O=C(CN1C(=O)COc2ccccc21)Nc1ccc(F)cc1 -4.74%
COC(=O)C[C@H]1C[C@@H]2c3cc(N(C)C)ccc3O[C@@H]2[C@H](CO)O1 7.34%
CCOC(=O)C1CCN(C(=O)C(C)(C)NC(=O)Nc2ccc(F)c(F)c2)CC1 -2.08%
CC/C(=C(/c1ccccc1)c1ccc(OCC[N+](C)(C)C)cc1)c1ccccc1 -1.77%
CSc1ccccc1C(=O)OCC(=O)N1CCN(C(C)=O)CC1 -6.48%
COc1cc(NC(=O)c2ccccc2NS(=O)(=O)c2ccc(Cl)s2)cc(OC)c1 0.46%
CC(C)NC(=O)COCc1cc(-c2ccc3c(c2)OCO3)on1 3.84%
Cc1ccc2c(C)c(C(=O)N3CCC(N4CCC(C(=O)NC5CC5)CC4)CC3)oc2c1 5.47%
CC1=C(/C=C/C(C)=C/C=C/C(C)=C/C=C/C=C(C)/C=C/C=C(C)/C=C/C2=C(C)CCCC2(C)C)C(C)(C)CCC1 -1.26%
CC1(C)C(C=C(Cl)Cl)C1C(=O)N(Cc1ccc(Cl)cc1)C1CCS(=O)(=O)C1 (configuration not stated) 2.8%
COc1ccc(N2CCN(CCNS(=O)(=O)c3ccc(C(C)(C)C)cc3)CC2)cc1 5.09%
Cc1cc(NC(=O)CSc2nc(=O)cc(N)n2-c2ccc(F)cc2)no1 -4.08%
CC(Sc1nnnn1C)C(=O)NC(=O)NC1CCCCC1 (configuration not stated) 6.95%
CCCN(CCC)CCCNC(=O)CNC(=O)c1nn(-c2ccc(OC)cc2)c(=O)c2ccccc12 2.42%
